According to PubChem BioAssay (NCATS):
Inconclusive results are not listed. A number with no mark means an inactive call. Calls come from the whole dose curve; as a rule, active = well fitted inhibition curve with a large enough effect; inconclusive = small, poorly fitted or top-dose-only effect; inactive = no such curve, though single readings can be large or run the other way.

Biological target: Retinaldehyde dehydrogenase 3 (Homo sapiens) (UniProt P47895)
Assay: qHTS for Inhibitors of the Aldehyde Dehydrogenase Family (ALDH1A3) Primary screen (AID 2061315);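 note: plate controls were DMSO vehicle for no effect and reference inhibitor for full effect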
Conditions: ALDH inhibition qHTS; series mostly up to 56 µM; activity change, negative = inhibition: at the top concentration

SMILES | activity change, negative = inhibition
C/C=C1\[C@H](O[C@@H]2O[C@H](CO)[C@@H](O)[C@H](O)[C@H]2O)OC=C(C(=O)O)[C@H]1CC(=O)OCCc1ccc(O)cc1 | 7.92% [at 28 µM]
CC(C)CC[C@@H](O)[C@](C)(O)[C@H]1CC[C@@]2(O)C3=CC(=O)[C@@H]4C[C@@H](O)[C@@H](O)C[C@]4(C)[C@H]3CC[C@]12C | 6.72%
CC(=O)c1[nH]cc(CCC(=O)O)c1CC(=O)O | 0.728%
CC1CCC2(NC1)OC1CC3C4CC=C5CC(O[C@@H]6O[C@H](CO)[C@@H](O[C@@H]7O[C@@H](C)[C@H](O)[C@@H](O)[C@H]7O)[C@H](O)[C@H]6O[C@@H]6O[C@@H](C)[C@H](O)[C@@H](O)[C@H]6O)CCC5(C)C4CCC3(C)C1C2C (stereo not given in full) | 16.2% [at 16.9 µM]
COc1cccc2c1CCC[C@H]2CN(C)CCc1ccc2ccoc2c1 | -0.263%
C=C1CC23CC1CCC2C12OC(=O)C(C)(C(O)C(O)C1O)C2C3C(=O)O (stereo not given) | -12.9%
O=C(O)CC1CC(c2ccccc2)=NO1 (stereo not given) | -12.9% [at 16.9 µM]
CC1=C2C(=O)C=C(CO[C@@H]3O[C@H](CO)[C@@H](O)[C@H](O)[C@H]3O)[C@@H]2[C@H]2OC(=O)[C@H](C)[C@@H]2[C@@H](O)C1 | -7.4% [at 28 µM]
COCCCNC(=O)c1ccc(Cn2c(=O)c3ccccc3n(Cc3ccc(C(C)C)cc3)c2=O)cc1 | 12.9%
CCC(C)C(=O)O[C@H]1C[C@](C)(O)[C@]23OC(C)(C)[C@H](C[C@H](OC(=O)c4ccccc4)[C@]2(COC(C)=O)[C@H]1OC(=O)C(C)CC)[C@H]3OC(C)=O (stereo not given in full) | -0.699% [at 16.9 µM]
